Source: PubChem BioAssay
Rows were chosen to be rich in hits. Some 4.5% of all compounds tested hit in one or more screens of this group.
dFosB act = activators of delta FosB homodimer, primary screen, biochemical, fluorescence polarization, TAMRA-CDK5 oligo, single point. purified delta FosB; percent of positive-control signal above neutral wells. activation, % at 25 µM. hit rate 0.99% among 340,000. AID 493131, 2011;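 active = mean activation above about 17%, with every replicate also reaching it, limit read from the data, passing the limit was not always enough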
Target sequence (P13346 whole entry, looked up): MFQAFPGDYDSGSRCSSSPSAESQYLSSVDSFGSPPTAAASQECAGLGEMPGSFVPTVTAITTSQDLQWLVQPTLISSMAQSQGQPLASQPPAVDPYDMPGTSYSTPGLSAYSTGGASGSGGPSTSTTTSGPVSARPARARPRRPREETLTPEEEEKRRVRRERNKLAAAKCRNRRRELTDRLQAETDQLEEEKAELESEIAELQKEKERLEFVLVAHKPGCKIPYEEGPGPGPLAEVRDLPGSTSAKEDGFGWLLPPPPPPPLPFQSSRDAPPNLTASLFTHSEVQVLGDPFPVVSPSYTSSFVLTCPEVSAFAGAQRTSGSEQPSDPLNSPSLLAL
EBNA-1 inh = EBNA-1 DNA-binding inhibitors, primary screen, biochemical, fluorescence polarization. inhibition, % at 14.8 µM. hit rate 0.34% among 300,000. AID 1950, 2009; in the data active = inhibition above about 28%
ZTA counter = ZTA (EBV) inhibition in EBNA-1 counter-screen; ZTA-DNA binding, fluorescence polarization; inhibition, % at 11 µM; hit rate 0.15% among 320,000; AID 2234; in the data active = inhibition above about 33%
Target sequence (P03206 whole entry, looked up): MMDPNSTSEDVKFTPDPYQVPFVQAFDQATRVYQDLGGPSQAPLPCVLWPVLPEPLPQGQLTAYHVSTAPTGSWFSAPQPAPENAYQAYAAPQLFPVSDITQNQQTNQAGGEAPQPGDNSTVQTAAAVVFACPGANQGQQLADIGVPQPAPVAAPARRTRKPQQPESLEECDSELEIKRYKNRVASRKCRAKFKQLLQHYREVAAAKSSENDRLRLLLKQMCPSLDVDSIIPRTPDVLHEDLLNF
NR3A LBD binder = binders of NR3A ligand-binding domain, primary screen, biophysical, differential scanning fluorimetry, uHTS; Glutamate receptor ionotropic, NMDA 3A (GRIN3A) ligand-binding domain; NR3A LBD differential scanning fluorimetry, Tm shift; 0% = protein alone, 100% = glycine-bound protein; Tm shift relative to glycine control, % at 25 µM; hit rate 2.5% among 340,000; AID 1259313, 2017;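 active = melting temperature shift of at least 10% of the positive control shift, at one fixed dose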
Rpn11 block = Rpn11 (PSMD14) deubiquitinase inhibitors, primary screen, biochemical, fluorescence polarization, uHTS | 26S proteasome non-ATPase regulatory subunit 14 (Homo sapiens), O00487 | human 26S proteasome, Ub4-pepOG fluorescence polarization; 20S core pre-blocked with epoxomicin | inhibition, % at 20 µM | hit rate 0.59% among 360,000;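 active = inhibition at 20 µM, scaled to each plate's controls, above about 33%, limit read from the data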
TPT1 inh = Candida albicans TPT1 enzyme inhibitors, primary screen, biochemical, fluorescence polarization; tRNA 2'-phosphotransferase TPT1 (Candida albicans SC5314); recombinant caTPT1, FP RNA substrate dephosphorylation; hit rate 0.81% among 300,000; inhibition, % at 5 µM;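 active = inhibition above the mean of all tested compounds plus 3 SD, set per screening campaign, cut at about 24% in these data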;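 also: plate controls were DMSO alone for no effect and ferristatin control at 100 nM for full effect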
ZTA inh confirm = EBV Zta binding to ZRE DNA, inhibitors, confirmation, biochemical, fluorescence polarization, triplicate; shares compounds with ZTA counter; inhibition, % at 11.1 µM; hit rate 30% among 320; AID 2361, 2010;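 active = mean inhibition across triplicate runs above the hit threshold derived for the original primary screen, cut at about 33% in these data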;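 also: 0% = Zta with DMSO and 100% = wells lacking Zta protein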
EBNA-1 counter = EBNA-1 DNA-binding inhibition, counter-screen for ZTA inhibitor project, biochemical, fluorescence polarization; shares compounds with ZTA counter; inhibition, % at 14.8 µM; 320 tested, under 10 active; AID 2362, 2010; call rule not given here
Active calls of the source: *; . = no result shown.

SMILES | dFosB act | EBNA-1 inh | ZTA counter | NR3A LBD binder | Rpn11 block | TPT1 inh | ZTA inh confirm | EBNA-1 counter
N#Cc1ccccc1NC(=O)COC(=O)/C=C/c1cn(-c2ccccc2)nc1-c1ccc(Cl)cc1 | 8.4 | . | . | -3.2 | -3.3 | . | . | .
COc1ccc(NS(=O)(=O)c2cccc(C(=O)OCC(=O)N3CCN(c4ccc(OC)cc4)CC3)c2)cc1 | 1.3 | -17.0 | -25.3 | 0.5 | -1.6 | 2.0 | . | .
NNC(=S)Nc1ccc(S(=O)(=O)N2CCOCC2)cc1 | -11.8 | 5.2 | 11.1 | -0.1 | 5.3 | -4.4 | . | .
CCOC(=O)C1(Cc2ccccc2)CCN(Cc2cccn2-c2nccs2)CC1 | -9.1 | -0.5 | 34.1* | -1.9 | 3.1 | 1.7 | -13.4 | -8.5
Cc1cc(C)nc(NC(=O)NS(=O)(=O)Nc2ccc(Br)cn2)n1 | -0.7 | 14.9 | 33.1* | 2.8 | 0.0 | 1.5 | -5.9 | -2.6
CC1CCN(C(=O)COC(=O)c2n[nH]c(=O)c3ccccc23)CC1 | -7.2 | . | 35.6* | 1.7 | -2.5 | . | -0.8 | -7.2
Cn1nc(-c2ccccn2)nc2c(=O)n(C)c(=O)nc1-2 | -2.8 | 7.3 | 72.5* | -2.2 | 23.4 | -4.7 | 68.9* | -4.0
N#Cc1nc(/C=C/c2ccccc2)oc1NCCCN1CCOCC1 | 3.6 | 4.2 | 33.1* | -0.5 | -4.0 | -0.4 | 3.2 | 0.5
COc1cccc2c1C(=O)c1c(O)c3c(c(O)c1C2=O)C[C@@](O)(C(=O)CO)C[C@@H]3O[C@H]1C[C@H](N)[C@H](O)[C@H](C)O1 | -335.8 | 24.6 | 77.9* | 0.0 | -59.7 | -171.0 | 97.8* | -8.0
O=C(COC(=O)C1COc2ccccc2O1)Nc1ccc(Cl)cc1 (stereo unspecified) | -5.6 | . | 0.5 | -5.2 | -37.2 | . | . | .
CCOC(=O)c1c(CSc2ccc(CC)cc2)oc2ccc(O)c(CN(C)C)c12 | 2.6 | 12.0 | 33.7* | -2.0 | -8.3 | -7.7 | 4.2 | 0.6
O=C(O)c1cccc(-n2cccc2/C=C/[N+](=O)[O-])c1 | -18.1 | -3.7 | 56.3* | 0.3 | -19.9 | 0.5 | 15.7 | -8.4
CCOC(=O)C1CCN(Cc2ccc(F)cc2)CC1 | 4.8 | 1.9 | -31.4 | -3.3 | 3.7 | -2.1 | . | .
O=C(OCCCOC(=O)c1ccc(Br)o1)c1ccc(Br)o1 | -5.8 | -7.1 | -13.2 | -2.5 | -6.5 | -0.2 | . | .
O=C1C=C(N2CCOCC2)c2ccccc2C1=O | -2.5 | -4.9 | 53.9* | 2.8 | 23.4 | -0.7 | 68.1* | -11.4
CC(=O)NC(CC(=O)O)c1ccccc1 (stereo unspecified) | -0.8 | 3.2 | 4.4 | -0.9 | 1.3 | -2.1 | . | .
COc1ccc(S(=O)(=O)Nc2cccc(C)n2)c2ccccc12 | -7.7 | 5.5 | 33.5* | -0.3 | -0.3 | -8.2 | 6.4 | -3.9
CC12CCC(C(=O)Nc3ccc(Br)cn3)(OC1=O)C2(C)C (stereo unspecified) | . | -2.5 | -19.9 | 2.4 | -2.1 | -2.5 | . | .
C#CCOCCOCCOCCNc1nc(N2CCN(C(=O)CCCCCCCCCCNC(=O)Cn3cc(CCCCCN)nn3)CC2)nc(N2CCN(C(=O)CCCCCCCCCCNC(=O)[C@H]([C@@H](C)CC)n3cc(CCCCN=C(N)N)nn3)CC2)n1 | -213.2 | 3.4 | 60.8* | -1.4 | 40.7* | -3.4 | 47.7* | -10.8
COc1ccccc1NC(=O)Nc1ccc2c(c1)CCC2 | -1.6 | 1.0 | -7.1 | 3.3 | 2.8 | -2.5 | . | .
c1ccc(-n2ncc3c(N4CCN(c5ccccn5)CC4)nc(N4CCCCCC4)nc32)cc1 | 2.4 | 6.4 | 40.1* | -0.1 | -1.0 | 1.3 | 0.8 | -5.4
Cc1ccc(S(=O)(=O)/N=C2/C=C(Sc3ncn[nH]3)C(=O)c3ccccc32)cc1 | -7.0 | 0.4 | 41.0* | -62.1 | 10.3 | -5.8 | 74.9* | -9.6
O=C(NCc1ccco1)/C(=C\c1ccco1)NC(=O)c1ccco1 | -3.5 | -0.3 | -8.4 | -0.4 | -4.2 | -4.3 | . | .
Cc1ccccc1OCc1nnc(SCC(=O)NCc2ccco2)n1C | 3.8 | 12.9 | 35.0* | -1.3 | -1.5 | -1.2 | -8.4 | 0.3
COc1ccc(C(C(=O)NC(C)(C)C)N(CCC(C)C)C(=O)CCC(=O)Nc2cc(C)on2)cc1 (stereo unspecified) | -15.6 | -10.4 | -5.9 | -2.2 | -0.7 | -2.7 | . | .
SMILES | dFosB act | EBNA-1 inh | ZTA counter | NR3A LBD binder | Rpn11 block | TPT1 inh | ZTA inh confirm | EBNA-1 counter
O=[N+]([O-])c1cccnc1Sc1n[nH]c(-c2ccc(Cl)cc2)n1 | 1.4 | 1.2 | -10.2 | -0.2 | 6.0 | -2.0 | . | .
O=C(Nc1cccc2ccccc12)NC1CCCCC1O (stereo unspecified) | -4.1 | -1.9 | 57.6* | -3.1 | -10.4 | -5.5 | -4.7 | -6.1
C#CCOCCOCCOCCNc1nc(N2CCN(C(=O)CCCCCCCCCCNC(=O)[C@H]([C@@H](C)CC)n3cc(CCCCN=C(N)N)nn3)CC2)nc(N2CCN(C(=O)CCCCCCCCCCNC(=O)[C@H](CCCCN)n3cc(C)nn3)CC2)n1 | . | 5.7 | 56.2* | 3.1 | . | -1.2 | 68.5* | -8.6
C#CCOCCOCCOCCNc1nc(N2CCN(C(=O)CCCCCCCCCCNC(=O)[C@H]([C@@H](C)CC)n3cc(CCCCCN)nn3)CC2)nc(N2CCN(C(=O)CCCCCCCCCCNC(=O)[C@H]([C@@H](C)CC)n3cc(CCCCN=C(N)N)nn3)CC2)n1 | -265.4 | 5.1 | 163.3* | . | 88.2* | 0.3 | 54.5* | -15.0
CCC(Oc1ccccc1)C(=O)Nc1nc2ccccc2[nH]1 (stereo unspecified) | 0.1 | -7.3 | 37.5* | 1.3 | 1.0 | 2.0 | 3.3 | -1.4
COc1ccc(/C=N/Nc2nc(-c3cccnc3)nc3ccccc23)cc1OC | -2.2 | -13.4 | -4.5 | -18.4 | 8.5 | -2.2 | . | .
Nc1ncnc(N2CCOCC2)n1 | -1.9 | . | . | 1.3 | 5.1 | . | . | .
CC(C)=CCc1c2c(c3occ(-c4ccc(O)cc4)c(=O)c3c1O)C=CC(C)(C)O2 | -4.3 | 1.7 | 35.4* | 25.1* | 0.1 | -5.0 | 9.3 | 1.6
CCOc1ccc(NC(=O)c2ccc(S(=O)(=O)N(C)C)cc2)cc1 | -5.1 | 7.7 | 9.1 | 0.8 | -4.5 | 1.2 | . | .
